The nature of experiment [1]: cAMP Responsive Elements (CRE) small molecule antagonists, cell-based qHTS assay: qHTS cell viability counter screen (AID 2060913). Further: nearly all actives have a fitted effect of over 40% in size. The following applies: CRE-bla HEK293T viability, CellTiter-Glo luminescence, 5 h; series mostly up to 92.4 µM. In outline: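 Cytotoxicity counter screen multiplexed with the CRE-bla antagonist read: HEK293T cells in DMEM with dialyzed FBS and 25 mM HEPES were treated 3 hrs under 0.25 uM final NKH477, then viability measured by CellTiter-Glo luminescence.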
A general note: qHTS replaces the single test concentration by a dilution series.

Experiment [2] in a line: cAMP Responsive Elements (CRE) small molecule agonists, cell-based qHTS assay: qHTS cell viability counter screen (AID 2060914).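 Further: viability read after 3 h of compound exposure; nearly all actives have a fitted effect of over 50% in size.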 The following applies: CRE-bla HEK293T viability, CellTiter-Glo luminescence, 5 h; series mostly up to 92.4 µM. In outline:
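Cytotoxicity counter screen multiplexed with the CRE-bla reporter assay in HEK 293T cells: 3 h compound exposure at 37 °C, followed by CellTiter-Glo luminescence measured in the same wells.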

SMILES strings stand for the structures. Results filed as inconclusive are left out. Entries that show only a call come without a potency. Activity calls are given as the source filed them. The call rests on the fitted dose curve; in most records, active means well fitted cell-killing curve with a large enough effect in the repeat runs; inconclusive means weak or mixed curves, or effect the other way; inactive means flat fitted curve, though single readings scatter.

Turning to `CC(C)CC(=O)N[C@H](C(=O)N[C@H](C(=O)N[C@@H](CC(C)C)[C@@H](O)CC(=O)N[C@@H](C)C(=O)N[C@@H](CC(C)C)[C@@H](O)CC(=O)O)C(C)C)C(C)C`, the Potency result in experiment [1] and in experiment [2] was “inactive” throughout.

For the compound `CCCCCCCCOc1ccc(C(=O)O)cc1`, the Potency entry in experiment [1] and in experiment [2] was “inactive” in each case.

As for `CC(C)(C)c1cc(CCC(=O)NN)cc(C(C)(C)C)c1O`, the Potency result in experiment [1] and in experiment [2] was “inactive” in each case.

For `Cc1ccc(-n2[nH]c(C)c(N=Nc3cccc(-c4cccc(C(=O)O)c4)c3O)c2=O)cc1C`, the Potency result in experiment [1] and in experiment [2] was “inactive” each time.

Take `CCCCOC(=O)CCCCCCCCC(=O)OCCCC`: the Potency result in experiment [1] and in experiment [2] was “inactive” throughout.

Take `NC(=O)NC1NC(=O)NC1=O` (centres undefined): the Potency result in experiment [1] and in experiment [2] was “inactive” each time.

On to `OC/C=C/CO`, for which the Potency result in experiment [1] and in experiment [2] was “inactive” in each case.

The values are drawn from PubChem BioAssay (Tox21).
